Molecules are shown by their SMILES. The whole screen tested about 52,000 compounds, of which about 4,300 (8.3%) were called active. Rule as the data show it: active = survival mostly below about 52% (no sharp cut-off); inactive = mostly above about 56%. The entries come from a sample that favours actives as a whole.

The source of these data is PubChem BioAssay AID463173 (ICCB-Longwood Screening Facility, Harvard Medical School, 2010).

This experiment deals with DeltatarO mutant. In words: growth inhibition of S. aureus wild type versus tarO mutant, primary screen, teichoic acid synthesis inhibitors, RN4220, OD600 (AID 463173). The note with it: OD600, 18 h, stronger effect = lower value, screened at 18.75 µg/mL (by protocol).
Take `COc1cccc(C2C(C(N)=O)=C(C)Nc3ncnn32)c1` (configuration not stated): the survival was 71% (inactive).

`CCOC(=O)c1cc(-c2ccccc2)n(CCC(=O)NCCc2ccccc2)c1C`: the survival is 0% (active).

Turning to `O=C(NCCCN1CCN(c2cccc(Cl)c2)CC1)c1cnn(-c2ccc(F)cc2)c1-n1cccc1`, the survival was 32% (active).

Turning to `Cc1ccc(S(=O)(=O)n2nc(-c3ccccc3)nc2NCc2ccccc2Cl)cc1`, the survival was 85% (inactive).

`O=C(NCc1ccco1)C1CCC(N2C(=O)c3ccccc3C2=O)CC1` (configuration not stated): the survival was 63% (inactive).

Take `COC(=O)C1(CO)NC(c2ccccc2F)C2C(=O)N(c3ccccc3)C(=O)C21` (configuration not stated): the survival was 86% (inactive).

Regarding `CC(C)(C)OC(=O)N1CCC(c2c(C(=O)NCCN3CCc4ccccc4C3)cnn2-c2ccc(F)cc2F)CC1`, the survival was 70% (inactive).

Take `CS(=O)(=O)N1CCc2cc(C(=O)Nc3cccc(F)c3)ccc21`: the survival is 68% (inactive).

`COc1ccc(C(=O)NCCn2cc(SC(C)c3ccccc3)c3ccccc32)cc1OC` (configuration not stated): the survival is 61% (inactive).

Consider `Cc1cc(NC(=O)c2oc3c(c2C)-c2[nH]ncc2CC3)ccc1Br`, for which the survival is 3% (active).

For the molecule `Fc1ccc2c(c1)NC(c1ccncc1)=NC(c1cccs1)=N2`, the survival is 30% (active).

For `Cc1cc(C)cc(Nc2sc(C(=O)c3ccccc3)c(N)c2S(=O)(=O)c2ccccc2)c1`, the survival was 101% (inactive).

For `CCOc1ccc(CNC(=O)c2ccccc2NC(=O)c2nsc3ccccc23)cc1`, the survival was -5% (active).

Consider `CCC1CN(C(=O)N2CCC(C(=O)NCc3ccc(C)o3)CC2)c2ccccc2O1` (configuration not stated), for which the survival is 87% (inactive).

On to `O=C(NCc1ccccc1Br)c1cnc2sc(N3CCCCCC3)nn2c1=O`, for which the survival was 94% (inactive).

`Cc1nn(C(=O)c2cccc(Cl)c2)c(C)c1S(=O)(=O)N1CCOCC1`: the survival is 82% (inactive).

Turning to `O=C(O)COc1ccccc1C1Nc2ccccc2-c2nnc(SCc3ccc(Cl)cc3)nc2O1` (configuration not stated), the survival is 66% (inactive).

For the molecule `CCOc1ccc(Oc2nc(NC)nc(N3CCOCC3)n2)nn1`, the survival was 99% (inactive).

In the case of `Cc1ccc(CNC(=O)c2cccc(Nc3nc4ccccc4n4nnnc34)c2)cc1`, the survival was 45% (inactive).

Turning to `CCOC(=O)c1cnc2c(ccc3ccccc32)c1Nc1ccc(OC)cc1OC`, the survival was 8% (active).

Take `COc1ccc(-n2c(-c3ccc(Cl)cc3)cc3c2CC(C)(C)CC3=O)c(OC)c1`: the survival was 4% (active).

On to `COc1ccc(C(=O)Nc2nnc(C(C)C)s2)cc1OC`, for which the survival was 55% (inactive).

Take `CCCCOc1cccc(C(=O)Nc2cc(NC(=O)c3ccco3)ccc2OC)c1`: the survival is 23% (active).

Turning to `COc1cccc(NC(=O)C2CCCN(S(=O)(=O)c3c(C)nn(C)c3C)C2)c1` (configuration not stated), the survival is 87% (inactive).

With `COC(=O)c1sc2cccc(F)c2c1S(=O)(=O)Nc1ccc(C)cc1Cl`, the survival is 91% (inactive).

As for `Fc1ccc(NCc2nnc3n2CCCCC3)cc1Cl`, the survival was 102% (inactive).

Regarding `COc1ccc(CCN2C(=O)CN(C3CCCCCC3)C(=O)C2c2ccc(C)cc2)cc1OC` (configuration not stated), the survival was 92% (inactive).

For the molecule `CCOc1ccccc1NC(=O)CN1C=NS(=O)(=O)c2ccccc21`, the survival was 72% (inactive).

Turning to `O=S(=O)(c1ccc(Cl)cc1)N1CCC(c2ccncc2)CC1`, the survival is 73% (inactive).

Turning to `CC(=O)c1ccc(NC(=O)CC2Oc3ccc(C)cc3NC2=O)cc1` (configuration not stated), the survival is 85% (inactive).

As to `Oc1c(C(c2ccccc2)N2CCN(c3cccc(Cl)c3)CC2)sc2nc(-c3ccco3)nn12` (configuration not stated), the survival is 74% (inactive).

For the molecule `COc1ccccc1-c1noc(-c2ccc(NCc3ccccc3)c([N+](=O)[O-])c2)n1`, the survival is 35% (active).

As for `Cc1ccc(NC(=S)N(Cc2ccco2)Cc2cc3cc(C)c(Cl)cc3[nH]c2=O)cc1`, the survival was 82% (inactive).

Turning to `CCc1ccc(NC(=O)CN2C(=O)c3ccccc3Sc3ccc(C(=O)N4CCCC4)cc32)cc1`, the survival was 86% (inactive).

`COC(=O)c1ccc(NC(=O)CC2C(=O)N(c3cccc(C)c3)C(=O)N2Cc2ccco2)cc1` (configuration not stated): the survival was 92% (inactive).

`CCOC(=O)CC(NC(=O)CCc1c(C)nc2ncnn2c1C)c1ccc(OC(C)C)cc1` (configuration not stated): the survival was 114% (inactive).

On to `O=c1c2sc3ccccc3c2n(Cc2ccc(F)cc2)c(=O)n1Cc1ccccc1`, for which the survival is 137% (inactive).

As to `CCCn1cc(S(=O)(=O)c2cccc(Cl)c2)c(=O)c2cc(F)c(N3CCN(CC)CC3)cc21`, the survival was 115% (inactive).

For the molecule `Cc1ccc(N2CCN(C(=O)Cn3ncc4c([nH]c5ccc(C)cc54)c3=O)CC2)c(C)c1`, the survival was 94% (inactive).

`Cc1ccc(NC(=O)C2CCCN(S(=O)(=O)c3cccc4nsnc34)C2)c(C)c1` (configuration not stated): the survival is 83% (inactive).

`O=C(CSc1nc2ccccc2nc1Cc1ccc(Cl)cc1)NCCc1ccccc1`: the survival is 69% (inactive).

Take `CCc1ccc(NC(=O)Cn2ccn(-c3ccc(C)c(C)c3)c(=O)c2=O)cc1`: the survival was 104% (inactive).

As for `O=C(CCCCn1c(=O)c2ccccc2n(CC(=O)Nc2ccc(F)cc2F)c1=O)NCCc1ccccc1`, the survival is 92% (inactive).

In the case of `CCN1CCCC1CNCC(=O)NC1(C)C2CCC(C2)C1(C)C` (configuration not stated), the survival was 100% (inactive).

On to `COc1ccc(CNC(=O)c2ccc3nc(CCc4ccccc4)oc3c2)cc1`, for which the survival is 0% (active).

Turning to `CCOc1ccccc1NC(=O)CSc1nc2c(c(=O)[nH]1)CCC2`, the survival was 101% (inactive).

Consider `Cc1noc(C)c1S(=O)(=O)N(CC(=O)Nc1ccc(C(F)(F)F)cc1)c1ccc(C(C)C)cc1`, for which the survival is 55% (inactive).

In the case of `O=C(Nc1cccc(C(F)(F)F)c1)Nc1ccc2snnc2c1`, the survival is 11% (active).

On to `Cc1ccc(C)c(NC(=O)Cn2cc(S(=O)(=O)N3CCCC3)c(S(=O)(=O)N3CCCC3)c2)c1`, for which the survival is 94% (inactive).

Regarding `Cc1ccc(OCC(O)Cn2c(=N)n(CCN3CCCCC3)c3ccccc32)cc1` (configuration not stated), the survival is 36% (active).

For the molecule `O=C1NC(=O)C2C3c4ccccc4C(c4ccccc43)C12` (configuration not stated), the survival was 98% (inactive).

On to `Cc1cc(C(F)(F)F)nn1-c1nc(-c2ccccc2)cc(C(F)(F)F)n1`, for which the survival is 17% (active).

`CNC(=O)c1ccc2nc(CCc3ccccc3)oc2c1`: the survival is 80% (inactive).

Consider `CCCC(CCC)C(=O)Nc1cccc(-c2cn3cccnc3n2)c1`, for which the survival was 83% (inactive).

On to `CN(C)c1ccc(CNC(=O)CCC(=O)N2Cc3ccccc3Oc3ncccc32)cc1`, for which the survival was 83% (inactive).

`CC(C)N(C(=O)CSc1nnc(Cc2csc(Nc3ccccc3)n2)o1)C(C)C`: the survival is 69% (inactive).

Consider `CCOC(=O)c1ccc(N2C(=O)c3n[nH]c(-c4cccs4)c3C2c2cccc(OC)c2)cc1` (configuration not stated), for which the survival was 97% (inactive).

For `O=C(Nc1ccc(Cl)c(-c2nc3cc(Cl)ccc3o2)c1)c1cc2ccccc2o1`, the survival was 70% (inactive).

Regarding `CC1CCCN(Cc2c(O)ccc3c(=O)c(Oc4ccccc4Cl)c(C(F)(F)F)oc23)C1` (configuration not stated), the survival is 88% (inactive).

With `Cc1c(Cl)cccc1NC(=O)c1ccc2snnc2c1`, the survival was 126% (inactive).

Turning to `COc1ccccc1CNC(=O)CCc1c(C)c2ccc(OC)c(C)c2oc1=O`, the survival is 74% (inactive).

Consider `COc1ccc(-c2cccc(NS(=O)(=O)c3cc(C)c(Cl)cc3C)c2)nn1`, for which the survival is 102% (inactive).

Consider `COc1cccc(C(=O)Nc2ccc3nc(SCCOc4ccccc4)sc3c2)c1`, for which the survival is 75% (inactive).

Consider `O=C(c1ccccc1Cl)N(Cc1ccco1)Cc1cc2cc3c(cc2nc1Cl)OCO3`, for which the survival is 103% (inactive).

Take `O=C(Nc1nnc(S(=O)(=O)N2CCCc3ccccc32)s1)c1cccc(F)c1`: the survival is 7% (active).

For the molecule `Cc1ccc(S(=O)(=O)c2cnc(SC(C)C(=O)Nc3ccccc3)[nH]c2=O)cc1` (configuration not stated), the survival is 71% (inactive).

Turning to `O=C1CN(C(=O)COc2ccc(Cl)cc2Cl)C(c2ccccc2)c2cc(F)ccc2N1` (configuration not stated), the survival is 88% (inactive).

As for `O=C(c1cccn1-c1nnc(N2CCCCC2)s1)N1CCN(c2ccc(Cl)cc2)CC1`, the survival was 69% (inactive).

Take `COc1cc(Cl)c(C)cc1NC(=O)c1cn(C2CCCC2)c(=O)c2c1c1ccccc1n2C`: the survival is 109% (inactive).

As to `COc1cc(NC(=O)Cn2nc(C(F)(F)F)c3c2CCC3)cc(OC)c1OC`, the survival was 130% (inactive).

With `CC(C)CNC(=O)N1[C@H](c2cccs2)[C@@H](C)C(=O)[C@@H](C)[C@@H]1c1cccs1`, the survival was 54% (inactive).

For the molecule `CC(=O)c1nnn(-c2ccc(C)cc2Cl)c1C`, the survival was 65% (inactive).

Regarding `Cc1nn(-c2ccccc2)c(-n2cccc2)c1C(=O)N1CCN(c2ccccc2)CC1`, the survival was 83% (inactive).

Regarding `N#Cc1ccc2c(c1)nc1c3cccc4cccc(c(=O)n21)c43`, the survival is 72% (inactive).

On to `CCOc1ccc(CC(=O)Nc2ccc3nc(N4CCCCC4)cc(C)c3c2)cc1OCC`, for which the survival was 92% (inactive).

In the case of `COc1ccccc1CN1CCN(C(CC(C)C)c2nnnn2Cc2ccc(F)cc2)CC1` (configuration not stated), the survival is 85% (inactive).

Take `Cc1nc2nc(NCc3ccc(Cl)cc3)[nH]n2c(=O)c1Cc1ccccc1`: the survival is 40% (active).

As to `Cc1ccc(N(CC(=O)N2CCN(c3cccc(C)c3C)CC2)S(=O)(=O)c2c(C)nn(C)c2C)cc1`, the survival was 75% (inactive).

As to `Cc1ccc(-n2nc(C(=O)N3CCN(c4ccccc4F)CC3)c3c4ccccc4n(C)c3c2=O)cc1`, the survival was 88% (inactive).

Consider `Cc1cccc(NC(=O)c2c(C)cc(C)nc2SCC(=O)Nc2c(C)cc(C)cc2C)c1`, for which the survival is 52% (inactive).

With `COc1ccc(-c2nc3ccccc3o2)cc1NC(=O)C(C)(C)Oc1ccc(Br)cc1`, the survival was 4% (active).

Turning to `Cc1ccc(CSc2oc(-c3ccco3)nc2S(=O)(=O)c2ccc(Cl)cc2)cc1`, the survival is 63% (inactive).

On to `Cc1ccc(N2CCN(c3nc4ccccc4c4nnc(C)n34)CC2)c(C)c1`, for which the survival was 101% (inactive).

`NC(=O)CSc1nnnn1C1CCCCC1`: the survival was 71% (inactive).

Regarding `COc1ccccc1C(=O)n1nc(-c2cccnc2)nc1NCc1ccccc1`, the survival was 64% (inactive).

`COc1ccc(CNC(=O)c2cnc3sc(N4CCCC4)nn3c2=O)c(OC)c1`: the survival is 70% (inactive).

In the case of `O=C(Nc1cccc(-c2nc3ccccc3o2)c1)C(F)(F)F`, the survival is 61% (inactive).
